Columns and labels:
Conditions in all cases: treatment time: 24 h
A549-ACTB-RAB5A [1] = test: lowest phenotypically active concentration; higher = less potent
Method in brief: (§1)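 After 24 h at 0.3, 1, 3 or 9 µM, with four wells per treatment, fifteen gene-edited A549, HepG2 and WPMY1 reporter lines carrying BFP, GFP and RFP/FusionRed were imaged live. Each well's live-cell features were expressed relative to solvent control wells. Deviation required ≥3 of 4 wells past the 95th percentile of control Euclidean distances, and reproducibility a median replicate Pearson correlation over the 95th percentile of non-replicates. Phenotypic activity rested on both.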

A549-GM130-SQSTM1 [2] = test: as above
Method in brief: as §1

A549-TUBA1B-RELA [3] = test: as above
Method in brief: as §1

A549-ACTB-RAB5A [4] = test: phenotypically active (imaging signature differs from DMSO and reproducible) at any of 0.3-9 uM (binary (1 = active, 0 = inactive)); higher = active
Method in brief: as §1

A549-CANX-COX4 = test: as above
Method in brief: as §1

A549-GM130-SQSTM1 [5] = test: as above
Method in brief: as §1

A549-TP53BP1-CLTA = test: as above
Method in brief: as §1

A549-TUBA1B-RELA [6] = test: as above
Method in brief: as §1

HepG2-ACTB-RAB5A [7] = test: as above
Method in brief: as §1

HepG2-CANX-COX4 = test: as above
Method in brief: as §1

HepG2-GM130-SQSTM1 = test: as above
Method in brief: as §1

HepG2-TP53BP1-CLTA [8] = test: as above
Method in brief: as §1

HepG2-TUBA1B-RELA = test: as above
Method in brief: as §1

WPMY1-ACTB-RAB5A = test: as above
Method in brief: as §1

WPMY1-CANX-COX4 = test: as above
Method in brief: as §1

WPMY1-GM130-SQSTM1 = test: as above
Method in brief: as §1

WPMY1-TP53BP1-CLTA = test: as above
Method in brief: as §1

WPMY1-TUBA1B-RELA = test: as above
Method in brief: as §1

HepG2-ACTB-RAB5A [9] = test: lowest phenotypically active concentration; higher = less potent
Method in brief: as §1

HepG2-TP53BP1-CLTA [10] = test: as above
Method in brief: as §1

c1cc(-c2cc(C3CCNCC3)[nH]n2)ccn1
active: phenotypically active (A549-ACTB-RAB5A [4]) 1 | phenotypically active (A549-CANX-COX4) 1 | phenotypically active (A549-GM130-SQSTM1 [5]) 1 | phenotypically active (A549-TUBA1B-RELA [6]) 1 | phenotypically active (HepG2-CANX-COX4) 1 | phenotypically active (WPMY1-ACTB-RAB5A) 1 | phenotypically active (WPMY1-CANX-COX4) 1
9 µM: lowest phenotypically active concentration (A549-ACTB-RAB5A [1]) | lowest phenotypically active concentration (A549-TUBA1B-RELA [3])
inactive: phenotypically active (A549-TP53BP1-CLTA) 0 | phenotypically active (HepG2-ACTB-RAB5A [7]) 0 | phenotypically active (HepG2-GM130-SQSTM1) 0 | phenotypically active (HepG2-TP53BP1-CLTA [8]) 0 | phenotypically active (HepG2-TUBA1B-RELA) 0 | phenotypically active (WPMY1-GM130-SQSTM1) 0 | phenotypically active (WPMY1-TP53BP1-CLTA) 0 | phenotypically active (WPMY1-TUBA1B-RELA) 0
3 µM: lowest phenotypically active concentration (A549-GM130-SQSTM1 [2])

C=C1C(=O)O[C@@H]2C=C(C)CCC=C(C)CC[C@@H]12 [Costunolide]
inactive: phenotypically active (A549-GM130-SQSTM1 [5]) 0 | phenotypically active (A549-TP53BP1-CLTA) 0 | phenotypically active (A549-TUBA1B-RELA [6]) 0 | phenotypically active (HepG2-TUBA1B-RELA) 0 | phenotypically active (WPMY1-CANX-COX4) 0
9 µM: lowest phenotypically active concentration (A549-ACTB-RAB5A [1]) | lowest phenotypically active concentration (HepG2-ACTB-RAB5A [9]) | lowest phenotypically active concentration (HepG2-TP53BP1-CLTA [10])
active: phenotypically active (A549-ACTB-RAB5A [4]) 1 | phenotypically active (A549-CANX-COX4) 1 | phenotypically active (HepG2-ACTB-RAB5A [7]) 1 | phenotypically active (HepG2-CANX-COX4) 1 | phenotypically active (HepG2-GM130-SQSTM1) 1 | phenotypically active (HepG2-TP53BP1-CLTA [8]) 1 | phenotypically active (WPMY1-ACTB-RAB5A) 1 | phenotypically active (WPMY1-GM130-SQSTM1) 1 | phenotypically active (WPMY1-TP53BP1-CLTA) 1 | phenotypically active (WPMY1-TUBA1B-RELA) 1

N#C/C(=C/c1ccc(O)c(O)c1)C(=O)NCCCCc1ccccc1
active: phenotypically active (A549-ACTB-RAB5A [4]) 1 | phenotypically active (A549-CANX-COX4) 1 | phenotypically active (A549-GM130-SQSTM1 [5]) 1 | phenotypically active (A549-TUBA1B-RELA [6]) 1 | phenotypically active (HepG2-ACTB-RAB5A [7]) 1 | phenotypically active (HepG2-CANX-COX4) 1 | phenotypically active (HepG2-GM130-SQSTM1) 1 | phenotypically active (HepG2-TP53BP1-CLTA [8]) 1 | phenotypically active (WPMY1-ACTB-RAB5A) 1 | phenotypically active (WPMY1-CANX-COX4) 1 | phenotypically active (WPMY1-GM130-SQSTM1) 1 | phenotypically active (WPMY1-TP53BP1-CLTA) 1 | phenotypically active (WPMY1-TUBA1B-RELA) 1
inactive: phenotypically active (A549-TP53BP1-CLTA) 0 | phenotypically active (HepG2-TUBA1B-RELA) 0
9 µM: lowest phenotypically active concentration (A549-ACTB-RAB5A [1]) | lowest phenotypically active concentration (A549-GM130-SQSTM1 [2]) | lowest phenotypically active concentration (A549-TUBA1B-RELA [3]) | lowest phenotypically active concentration (HepG2-ACTB-RAB5A [9]) | lowest phenotypically active concentration (HepG2-TP53BP1-CLTA [10])

COc1ccc(-c2cc(=O)c3c(O)cc(O)cc3o2)cc1O [Diosmetin]
9 µM: lowest phenotypically active concentration (A549-ACTB-RAB5A [1]) | lowest phenotypically active concentration (A549-GM130-SQSTM1 [2]) | lowest phenotypically active concentration (A549-TUBA1B-RELA [3])
inactive: phenotypically active (A549-TP53BP1-CLTA) 0 | phenotypically active (HepG2-ACTB-RAB5A [7]) 0 | phenotypically active (HepG2-CANX-COX4) 0 | phenotypically active (HepG2-GM130-SQSTM1) 0 | phenotypically active (HepG2-TP53BP1-CLTA [8]) 0 | phenotypically active (WPMY1-ACTB-RAB5A) 0 | phenotypically active (WPMY1-GM130-SQSTM1) 0
active: phenotypically active (A549-ACTB-RAB5A [4]) 1 | phenotypically active (A549-CANX-COX4) 1 | phenotypically active (A549-GM130-SQSTM1 [5]) 1 | phenotypically active (A549-TUBA1B-RELA [6]) 1 | phenotypically active (HepG2-TUBA1B-RELA) 1 | phenotypically active (WPMY1-CANX-COX4) 1 | phenotypically active (WPMY1-TP53BP1-CLTA) 1 | phenotypically active (WPMY1-TUBA1B-RELA) 1

C=C1C(=O)O[C@@H]2[C@H]3O[C@]3(C)CCC=C(C)CC[C@@H]12 [Parthenolide]
inactive: phenotypically active (A549-TP53BP1-CLTA) 0 | phenotypically active (HepG2-TP53BP1-CLTA [8]) 0 | phenotypically active (HepG2-TUBA1B-RELA) 0 | phenotypically active (WPMY1-TP53BP1-CLTA) 0
9 µM: lowest phenotypically active concentration (A549-ACTB-RAB5A [1]) | lowest phenotypically active concentration (A549-GM130-SQSTM1 [2]) | lowest phenotypically active concentration (A549-TUBA1B-RELA [3]) | lowest phenotypically active concentration (HepG2-ACTB-RAB5A [9])
active: phenotypically active (A549-ACTB-RAB5A [4]) 1 | phenotypically active (A549-CANX-COX4) 1 | phenotypically active (A549-GM130-SQSTM1 [5]) 1 | phenotypically active (A549-TUBA1B-RELA [6]) 1 | phenotypically active (HepG2-ACTB-RAB5A [7]) 1 | phenotypically active (HepG2-CANX-COX4) 1 | phenotypically active (HepG2-GM130-SQSTM1) 1 | phenotypically active (WPMY1-ACTB-RAB5A) 1 | phenotypically active (WPMY1-CANX-COX4) 1 | phenotypically active (WPMY1-GM130-SQSTM1) 1 | phenotypically active (WPMY1-TUBA1B-RELA) 1

CC(C)C(=O)SCCCCCCC(=O)Nc1nc(-c2ccccc2)cs1
active: phenotypically active (A549-ACTB-RAB5A [4]) 1 | phenotypically active (A549-CANX-COX4) 1 | phenotypically active (A549-TUBA1B-RELA [6]) 1 | phenotypically active (HepG2-CANX-COX4) 1 | phenotypically active (WPMY1-ACTB-RAB5A) 1 | phenotypically active (WPMY1-CANX-COX4) 1 | phenotypically active (WPMY1-GM130-SQSTM1) 1 | phenotypically active (WPMY1-TP53BP1-CLTA) 1 | phenotypically active (WPMY1-TUBA1B-RELA) 1
inactive: phenotypically active (A549-GM130-SQSTM1 [5]) 0 | phenotypically active (A549-TP53BP1-CLTA) 0 | phenotypically active (HepG2-ACTB-RAB5A [7]) 0 | phenotypically active (HepG2-GM130-SQSTM1) 0 | phenotypically active (HepG2-TP53BP1-CLTA [8]) 0 | phenotypically active (HepG2-TUBA1B-RELA) 0
9 µM: lowest phenotypically active concentration (A549-TUBA1B-RELA [3])
1 µM: lowest phenotypically active concentration (A549-ACTB-RAB5A [1])

Reference: the supplement of paper PMC7411054
